The values that follow come from PubChem BioAssay.

This experiment deals with E3 ubiquitin-protein ligase XIAP (Homo sapiens) (UniProt P98170). Briefly: small molecules binding XIAP protein – biophysical, small-molecule microarray, fluorescence 635 nm, primary screen (AID 1181).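 Further: score merges 667 nm emission and signal to noise over triplicate slides.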 As to conditions: higher = more signal.
Sequence of E3 ubiquitin-protein ligase XIAP (Homo sapiens) (P98170 whole entry, looked up): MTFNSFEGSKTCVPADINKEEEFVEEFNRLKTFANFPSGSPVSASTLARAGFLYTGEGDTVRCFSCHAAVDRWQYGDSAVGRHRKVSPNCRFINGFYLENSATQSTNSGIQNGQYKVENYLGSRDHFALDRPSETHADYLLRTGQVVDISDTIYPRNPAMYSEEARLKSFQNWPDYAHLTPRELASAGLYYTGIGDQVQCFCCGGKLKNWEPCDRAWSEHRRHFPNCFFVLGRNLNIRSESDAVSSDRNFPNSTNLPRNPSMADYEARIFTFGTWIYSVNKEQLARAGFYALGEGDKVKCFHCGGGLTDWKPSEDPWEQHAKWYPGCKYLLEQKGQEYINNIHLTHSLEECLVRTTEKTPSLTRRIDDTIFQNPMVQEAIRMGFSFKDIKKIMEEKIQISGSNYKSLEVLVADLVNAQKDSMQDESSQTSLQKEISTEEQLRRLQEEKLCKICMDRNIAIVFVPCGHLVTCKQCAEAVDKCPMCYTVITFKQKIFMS
In the case of `COCCOC(=O)N1C(=O)[C@@]2(c3cc(C#Cc4ccc(OC)cc4)ccc31)[C@H](C(=O)N1CCCCCCC1)[C@H]1C(=O)O[C@H](c3ccccc3)[C@H](c3ccccc3)N1[C@@H]2c1ccc(O)cc1`, the composite z-score was -0.0501. As to `CN(C)C(=O)[C@]1(CCC(=O)OC(C)(C)C)N=C(c2ccc(OCCCO)cc2)O[C@@H]1c1ccccc1`, the composite z-score is -0.0773.

In the case of `COC(=O)c1c(CC[C@@H](CO)NC(=O)N[C@H](Cn2cc(-c3ccccc3C)nn2)C(C)C)oc(C(C)=O)c1C(=O)OC`, the composite z-score was found to be 0.211. Next, `Cc1ccc(S[C@]2(C(=O)O)CC(=O)N(Cc3ccccc3Cl)[C@@H]2c2ccc(CO)cc2)cc1`: -0.0749. Under `COCCOC(=O)N1C(=O)[C@@]2(c3ccccc31)[C@H](C(=O)N1CCN(c3ncccn3)CC1)[C@H]1C(=O)O[C@H](c3ccccc3)[C@H](c3ccccc3)N1[C@@H]2c1ccc(OCCO)cc1` stands 0.0924; under `COCCOC(=O)N1C(=O)[C@@]2(c3cc(C#Cc4ccc(OC)cc4)ccc31)[C@H](C(=O)N1CCN(c3ncccn3)CC1)[C@H]1C(=O)O[C@H](c3ccccc3)[C@H](c3ccccc3)N1[C@@H]2c1ccccc1OCCO`, -0.0928. Next, `NCCCCCNC(=O)[C@@H]1C[C@@H]2C(=O)N[C@@H](CCCCN)C(=O)N2[C@@H]1c1cccc(OCCO)c1`: -0.399. Compound `COc1ccc([Si](C)(C)[C@H]2[C@H](CCn3cc([C@H](O)c4ccccc4)nn3)O[C@@]3(C(=O)N(Cc4ccc(N5CCC5=O)cc4)c4ccccc43)[C@@H]2C)cc1` came in with a composite z-score of -0.022. Under `O=C1C[C@@](C(=O)NCC(F)(F)F)(c2ccc([N+](=O)[O-])cc2)[C@@H](c2ccc(CO)cc2)N1C1CCCCC1` stands -0.209. On to `C#CCNC(=O)[C@H](Cc1ccccc1)NC(=O)[C@@H](N=[N+]=[N-])C(C)C`, for which the composite z-score was 0.117. For the compound `C[C@H]1C2=C3C(CC[C@H]4C(OCc5ccc(F)cc5C(F)(F)F)OC[C@](C)([C@@H]34)N(C(=O)OC(C)(C)C)C2)C2COC(=O)OCC21` (stereo partly specified), the composite z-score was found to be 0.572. Regarding `CC(C)(C)OC(=O)CC[C@]1(C(=O)N2CCOCC2)N=C(c2ccc(OCCCO)cc2)O[C@H]1c1ccccc1`, the composite z-score amounted to 0.0003. Under `COc1ccc([Si](C)(C)[C@H]2[C@H](CCn3cc([C@H](O)c4ccccc4)nn3)O[C@@]3(C(=O)N(Cc4cccc(N5C(=O)c6cccc7cccc5c67)c4)c4ccccc43)[C@@H]2C)cc1` stands -0.0516. For the compound `C=C(C(=O)CC[C@H](OC(=O)c1cccnc1)c1ccc(CO)o1)C(C)C`, the composite z-score was -0.187. Under `C=CC1c2cc(O)c(OC)cc2CCN1Cc1sc2ccccc2c1Cl` (stereo unspecified) stands 0.265; under `CC(C)(C)OC(=O)CC[C@@]1(C(=O)O)N=C(c2ccc(OCCCO)cc2)O[C@@H]1c1ccccc1CN=[N+]=[N-]`, 0.492.

For the compound `CC=CC(O)C1C=CC2C(=O)N(C)C(=O)C2N1N1CCCCC1` (stereo unspecified), the composite z-score was -0.114. Under `CO[C@H]1O[C@H](CO)[C@@H](OC(=O)Nc2ccccc2-c2ccccc2)[C@H](OC(=O)Nc2ccc3c(c2)OCO3)[C@@H]1OC(=O)Nc1ccc2c(c1)OCO2` stands 0.227; under `O=C1NCC(=O)N2[C@@H]1C[C@@H](C(=O)O)[C@H]2c1ccc(O)cc1`, 0.0374; under `C[C@@H](OCc1ccccc1)C1NC(=O)[C@@]23C(=O)N[C@@H](Cc4ccccc4)C2[C@H](C)[C@@]2(C)O[C@H]2C3/C=C/C/C=C\CNC(=O)CNC1=O` (stereo partly specified), -0.0351. Under `CCOC(=O)[C@H]1C/C=C/C[C@H](C(=O)OCC)C(=O)O[C@H]2[C@@H](OC)O[C@H](CO)[C@@H](OC(=O)CCc3ccccc3)[C@@H]2OC1=O` stands 0.023. `C=C(CCCC)/C(=C/C[C@@H](OC(C)=O)c1ccc(CO)o1)c1cc(C(=O)OC)ccc1OC` came in with a composite z-score of -0.0367. `C=CCOC(=O)[C@@H]1[C@H]2C(=O)O[C@H](c3ccccc3)[C@H](c3ccccc3)N2[C@H](c2ccc(OCCOC(=O)[C@H]3C[C@H]4C(=O)N[C@@H](CCCC[N+](C)(C)C)C(=O)N4[C@H]3c3ccc(O)cc3)cc2)[C@@]12C(=O)Nc1ccc(I)cc12` gave a composite z-score of 0.0623. `COC1(C)CN(Cc2ccccc2Br)[C@H](/C=C/c2ccccc2)[C@H](Cc2ccccc2)O1` (stereo partly specified) yielded a composite z-score of -0.102. Compound `C=CCN1C(=O)[C@]2(CC=C)N=C(c3ccc(OCCCO)cc3)O[C@@H]2c2ccccc21` registered a composite z-score of 0.197. In turn, `CCCC=C(CCC)[C@@H](NP(=O)(c1ccccc1)c1ccccc1)c1ccc(C(F)(F)F)cc1` displayed a composite z-score of 0.328. For the compound `CC(C)N1C(=O)[C@@]2(c3ccc([N+](=O)[O-])cc3)CC(=O)N(C3CCCCC3)[C@@H]2c2ccc(CO)cc21`, the composite z-score was determined as 0.0037.

`CON(C)C(=O)C=C1C[C@@H](c2cccc(Cl)c2)O[C@@H](c2cccc(Cl)c2)O1` showed a composite z-score of -0.0827. The compound `[N-]=[N+]=NCc1ccccc1C[C@@]1(C(N)=O)N=C(c2ccc(OCCCO)cc2)O[C@@H]1c1ccccc1CN=[N+]=[N-]` yielded a composite z-score of 0.0049. On to `O=C(O)[C@H]1C[C@H]2C(=O)N3CCC[C@H]3C(=O)N2[C@H]1c1cccc(OCCO)c1`, for which the composite z-score was -0.0901. Under `C=C(CCCC)C(=O)CC[C@@H](OC(=O)c1ccccc1-c1ccccc1C(=O)O)c1cccc(OCCO)c1` stands -0.23; under `[N-]=[N+]=NCc1ccccc1C[C@]1(C(=O)NCC(O)CO)N=C(c2ccc(OCCCO)cc2)O[C@H]1c1ccccc1CN=[N+]=[N-]` (stereo partly specified), -0.149; under `C=CCNC(=O)[C@@H]1[C@H]2C(=O)O[C@H](c3ccccc3)[C@H](c3ccccc3)N2[C@H](c2ccc(OCCO)cc2)[C@@]12C(=O)N(C(=O)OCCOC)c1ccc(C#CC3=CCCCC3)cc12`, -0.426. The compound `O=C1OCCC=C[C@H]2OC34C=CCN(c5ccc(Cl)cc5)C(=O)[C@H]3N(CCCCCO)C(=O)[C@@H]4C12` (stereo partly specified) had a composite z-score of 0.23.

Regarding `COc1c(C)cc(-c2cc3c(c(-c4ccccc4)n2)[Si](C(C)C)(C(C)C)OC3)cc1C`, the composite z-score is 0.205. Next, `CCCCN1CC=CC23O[C@@H]4/C=C\CCC(C)OC(=O)C4[C@H]2C(=O)N(CCCCCCO)[C@@H]3C1=O` (stereo partly specified): 0.0081.
